Results taken from PubChem BioAssay AID2112 (National Center for Advancing Translational Sciences (NCATS), 2009).
Out of some 240,000 compounds screened, about 15 (0.006%) were called active. Calls come from the whole dose curve; as a rule, active = well fitted inhibition curve with a large enough effect; inconclusive = small, poorly fitted or top-dose-only effect, or effect the other way, or another doubt; inactive = no such curve, though single readings can be large or run the other way. The list is a sample of the results. Where a SMILES comes first, the peptide text is derived from it.

These molecules were tested against Lysosomal alpha-glucosidase (Homo sapiens) (UniProt P10253) (assay: qHTS Assay for Inhibitors and Activators of Human alpha-Glucosidase From Spleen Homogenate). Details: 4-MU-alpha-glucoside fluorescence; series mostly up to 79.9 µM.
Description: NIH Chemical Genomics Center [NCGC] NIH Molecular Libraries Probe Production Centers Network [MLPCN] MLPCN Grant: R03 MH084841-01 Assay Submitter (PI): Wei Zheng NCGC Assay Overview: Alpha-glucosidase is responsible for the hydrolysis of terminal, non-reducing 1,4-linked alpha-D-glucose residues, which releases alpha-D-glucose. It is a lysosomal hydrolase that is required for the degradation of a small percentage (1-3%) of cellular glycogen in humans. Deficiency of this enzyme results in glycogen-storage disease type II (GSDII), also referred to as Pompe disease, an autosomal recessive disorder. Structurally normal glycogen is accumulated in the lysosomes and cytoplasm in affected patients, primarily in muscle tissues. Excessive glycogen storage within lysosomes may interrupt normal functioning of other organelles and leads to cellular injury. In turn, this leads to enlargement and dysfunction of the entire organ involved (eg: cardiomyopathy and muscle weakness). It has been reported that the improper folding and trafficking of alpha-glucosidase resulting from genetic mutations may account for a significant number of Pompe patients. […] We optimized this alpha-glucosidase assay in 1536-well plate format for identification of novel small molecule inhibitors or activators with structures other than the sugar analogs in order to develop new pharmacological chaperones. In particular, this assay is directed towards discovering compounds active in a more natural setting, tissue homogenate, that may have been missed by screens of the purified enzyme under more stringent conditions.
NCGC Assay Protocol Summary: This is a fluorogenic enzyme assay with 4-methylumbelliferyl-alpha-D-glucopyranoside as the substrate and human spleen homogenate containing alpha-glucosidase as the enzyme preparation. Upon hydrolysis of this fluorogenic substrate, the resulting product, 4-methylumbelliferone (which excites at 365 nm and emits at 440 nm) can be detected by a fluorescence plate reader. Data were normalized to the controls for basal activity (without enzyme) and 100% activity (with enzyme). The AC50 values were determined from concentration-response data modeled with the standard Hill equation. Assay buffer: 50 mM citric acid (titrated with potassium phosphate to pH 5.0), 0.01% Tween-20 (pH 5.0 is an optimal condition for this enzyme assay) 1536-well assay protocol for the alpha-glucosidase from human spleen homogenate: (1) Add 2 ul/well spleen homogenate (1 ug) (2) Add 23 nL compounds in DMSO solution. The final titration was 0.5 nM to 58 uM. (3) Add 2 ul of substrate (1 mM final) (4) Incubate at 37 C for 40 min (5) Add 2 ul stop solution (1M NaOH and 1M Glycine mixture, pH 10) (6) Detect the assay plate in a ViewLux plate reader (PerkinElmer) with Ex=365 nm and Em=440nm. Keywords: Alpha-glucosidase, Pompe Disease, pharmacological chaperone, chaperone therapy, high throughput screening, alpha-glucosidase inhibitor, MLSMR, MLSCN, NIH Roadmap, qHTS and NCGC

outcome, inactive:
C=C(C)C(=O)c1ccc(F)cc1, CC[C@H](C)[C@H](NC(=O)[C@@H](N)CCC(=O)O)C(=O)N[C@@H](CC(C)C)C(=O)N[C@@H](CC(=O)O)C(=O)N[C@H](C(=O)N1CCC[C@H]1C(=O)N[C@@H](CO)C(=O)N[C@H](C(=O)O)[C@@H](C)O)C(C)C, H-EHIPA-OH, O=C(NCCCCc1ccccc1)C1CC(c2ccc([N+](=O)[O-])cc2)=NO1 (stereo unspecified), COc1ccccc1-c1nnc(NC(=O)c2ccc3ncsc3c2)o1, CN1CCN(c2cc3c(cc2F)c(=O)c(C(=O)O)cn3CCF)CC1, CCOC(OCC)OCC, Oc1ccc(-c2c(-c3ccccc3)nn3c(C(F)(F)F)cc(C(F)(F)F)nc23)cc1, O=C(NCCCNc1ccc([N+](=O)[O-])cc1Cl)c1ccccc1F, COCCCNC(=S)N1CCCC(c2nc3cc(C)c(C)cc3[nH]2)C1 (stereo unspecified), Brc1ccc2ncnc(NCc3cccnc3)c2c1, CCCC1=Nc2cc(C(=O)NCc3ccco3)ccc2Sc2ccccc21, CCOC(=O)c1c(C)n(C)c2ccc(OC)c(NS(=O)(=O)CC)c12, C/C=C(\C)C(=O)NCCN1C2=NC[C@H](Cc3ccc(O)cc3)N2C[C@@H]1Cc1ccc(OC)cc1, COc1ccc(C2=Nn3c(nnc3-c3ccccc3O)SC2)cc1, Cn1ccc(=NC=C(C#N)C#N)c2ccccc21, COc1ccc(C2=NN(C(=O)c3cccnc3)C(c3ccccc3)C2)cc1 (stereo unspecified), Cc1cc(N(C)C)nc(Cl)n1, O=C(CSc1cccc[n+]1[O-])c1ccc(-c2ccccc2)cc1, COc1cccc(CC2(CO)CCN(Cc3cnc(-c4cccc(C)c4)nc3)CC2)c1, O=C(Nc1ccccc1F)c1ccccc1-c1ccc(C(F)(F)F)cc1, O=[N+]([O-])c1ccccc1SNc1ccccn1, N#Cc1cccc(CS(=O)(=O)c2nnnn2-c2cc(C(F)(F)F)cc(C(F)(F)F)c2)c1, FC(F)(F)c1cccc(-c2cc3ccccc3nc2N2CCCC2)c1, O=C(Nc1ccc(Cl)cc1)/C(=C1\CCCN1)[N+](=O)[O-], Cc1noc(C)c1-c1ccc2ncnc(NCc3ccc4[nH]ccc4c3)c2c1, COc1ccc(Cl)cc1NC(=O)COC(=O)C(CC(C)C)N1C(=O)C2CC=CCC2C1=O (stereo unspecified), O=C(CCl)Nc1cccc(CP(=O)(c2ccccc2)c2ccccc2)c1, Cc1ccc(CNC(=O)C2(C(F)(F)F)C/C(=C\Cc3ccccc3)CCCO2)o1 (stereo unspecified), CCCN1CCC(=O)N(C(CSc2ccc(C)cc2)Cc2ccccc2)CC1 (stereo unspecified), COC(=O)Cn1cc(/C=C/[N+](=O)[O-])c2ccccc21, O=C(NCc1ccccn1)[C@]1(C(F)(F)F)C[C@H](CCc2ccccc2)CCCO1, CC(C)[C@@H]1NC(=O)[C@H](Cc2ccccc2)NC(=O)[C@@H](CC(=O)O)NC(=O)CNC(=O)[C@H](CCCNC(=N)N)NC1=O, COC(=O)[C@@]1(Cc2ccc(OC)cc2)[C@H]2c3cc(C(=O)N4CCCC4)n(Cc4ccc(OC(F)(F)F)cc4)c3C[C@H]2CN1C(=O)c1ccccc1, COc1ccc(C2/C=C\CN(Cc3ccco3)C(C)C(=O)N2Cc2ccc(F)cc2)cc1 (stereo unspecified), COc1cc2c(cc1OC)C(/C=C/c1ccco1)=NCC2, Cc1nc(-c2ccccc2)sc1-c1nc(-c2ccccc2)ncc1S(=O)(=O)c1ccccc1, CO[C@@]12[C@@H](COC(N)=O)C3=C(C(=O)C(C)=C(N)C3=O)N1C[C@@H]1N[C@@H]12, Cc1ccc2nc(/C(C#N)=C\c3ccc(OC(=O)c4cccs4)cc3)[nH]c2c1, COc1c(O)c2c(=O)cc(OC)c3c4c(OC)cc(=O)c5c(O)c(OC)c6c(c(c1C[C@@](C)(O)[C@H]6C(C)=O)c23)c54, Clc1ccc(C[n+]2cc(-c3ccc(Cl)cc3)n3c2CCC3)cc1, COc1ccc(NC2=CC(=S)NC(C)(C)C2)cc1, O=C(NCC1CC1)C1(C(F)(F)F)C/C(=C\CCO)CCCO1 (stereo unspecified), COc1cc2[nH]c(=O)n(Cc3ccc(C(=O)NC4CCN(Cc5ccccc5)CC4)cc3)c(=O)c2cc1OC, COC(=O)C(CC(C)C)NS(=O)(=O)c1cc(Br)ccc1Br (stereo unspecified), C=C1CCN(Cc2ccc(OC)cc2)S(=O)(=O)c2ccccc21, CCOc1cc(C2C(C(=O)OC(C)C)=C(C)NC3=C2C(=O)CCC3)cc([N+](=O)[O-])c1O (stereo unspecified), Cc1ccccc1N/C(SCc1ccc(Cl)cc1)=C(/C#N)C(N)=O, Cc1c(-c2ccccc2)n[nH]c1C(=O)N=Nc1c(O)[nH]c2ccccc12, Cc1cc(C)c(NC(=O)CN2C(=O)NC(Cc3ccccc3)C2=O)c(C)c1 (stereo unspecified), CC(=O)c1c(N2CCN(c3ccc(F)cc3)CC2)nc(=S)n(-c2ccccc2)c1C, O=C(CP(=O)(c1ccccc1)c1ccccc1)N1CCOCC1, Cc1nn(CCOc2ccc(Br)cc2)c(C)c1[N+](=O)[O-], COc1cc(OC)c2c(C)cc(=O)oc2c1C(CCN1CCCCC1)c1ccc(N(C)C)cc1 (stereo unspecified), Cc1ccc(-c2nc(C)sc2CC(=O)OCC(=O)Nc2c(F)cccc2F)cc1, CCCCCCCC[C@@H](O)/C=C/C=C/C=C\[C@@H](O)CCCC(=O)O, COc1ccc(CN2CCC(=O)c3ccccc3S2(=O)=O)cc1, COc1ccc(C2CC(O)(c3ccccc3)Oc3cc(C)cc(C)c32)cc1 (stereo unspecified), COC(=O)[C@@]1(C)C=C[C@@H](Cc2ccccc2)N1C(C)=O, O=C(C1CCN(c2nnc(-n3cccc3)s2)CC1)N1CCc2ccccc2C1, O=C(CSc1ccccn1)Nc1nc2c(ccc3ccccc32)s1, CC(C)C(NS(=O)(=O)c1ccc(-c2ccc(Br)cc2)cc1)C(=O)O (stereo unspecified), C[C@@H](O)[C@@H]1NC(=O)[C@H](CCCCN)NC(=O)[C@H](Cc2c[nH]c3ccccc23)NC(=O)[C@H](Cc2ccccc2)NC(=O)[C@H](Cc2ccccc2)NC(=O)[C@H](CC(N)=O)NC(=O)[C@H](CCCCN)NC(=O)[C@@H](NC(=O)[C@@H]2CCCN2)CSSC[C@@H](C(=O)N[C@@H](CCCCN)C(=O)O)NC(=O)[C@H](CO)NC(=O)[C@H](CO)NC(=O)[C@H](Cc2ccccc2)NC1=O (HELM PEPTIDE1{P.C.K.N.F.F.W.K.T.F.S.S.C.K}$PEPTIDE1,PEPTIDE1,2:R3-13:R3$$$V2.0), CSc1ccccc1N1CCN(CCCCCC(=O)NC2CCCc3ccccc32)CC1 (stereo unspecified), CC[C@H](C)[C@H](NC(=O)[C@H](Cc1ccc(O)cc1)NC(=O)[C@@H](NC(=O)[C@H](CCCN=C(N)N)NC(=O)[C@@H](N)CC(=O)O)C(C)C)C(=O)N[C@@H](Cc1cnc[nH]1)C(=O)N1CCC[C@H]1C(=O)N[C@@H](Cc1ccccc1)C(=O)O, Cc1ccc2c(c1)C(c1ccccc1)N(C(=O)c1ccc(S(=O)(=O)N3CCOCC3)cc1)CC(=O)N2 (stereo unspecified), COC(=O)[C@@]1(Cc2ccccc2)[C@H]2c3cc(C(=O)N(C)C)n(CCSCCO)c3C[C@H]2CN1C(=O)c1ccccc1, Cc1ccc(CNC(=O)C2(C(F)(F)F)C/C(=C\CCO)CCCO2)o1 (stereo unspecified), O=C(c1cc(C(F)(F)F)cc(C(F)(F)F)c1)N1CCC2(CCCN(c3ccccn3)C2)CC1, CCCN1CCC(=O)N(C(CSc2ccc(OC)cc2)Cc2ccccc2)CC1 (stereo unspecified), CCCCNC(=S)N/N=C1\CCCCc2ccccc21, C=CCCN(C(Cc1ccccc1)C(=O)OC)S(=O)(=O)c1cc(Br)ccc1Br (stereo unspecified), Cc1ccccc1Nc1scc(-c2ccc(Br)cc2)[n+]1-c1ccccc1C, Cc1nc(C(=O)N2CCCC(C(=O)c3ccc(Cl)cc3)C2)cs1 (stereo unspecified), CC1=CC(=C(C#N)c2nc3ccccc3s2)C=C(C)N1c1ccc(F)cc1F, Cc1cc(C(=O)OCC(=O)Nc2nccs2)c2ccccc2n1, O=C1NC(=Nc2ccc(Cl)cc2)SC1Cc1cccc(Cl)c1Cl (stereo unspecified), Cc1ccc(S(=O)(=O)N(CC(=O)Nc2cccc([N+](=O)[O-])c2)Cc2ccc(Cl)cc2)cc1, COc1ccc(C2=Nc3cc(C)ccc3OC2)cc1, CCOC(=O)Cn1c(=O)sc2cccc(Cl)c21, CCN(CC)CCNC(=O)c1sc2ncn(CC(=O)Nc3ccc(C)c(Cl)c3)c(=O)c2c1C, Cc1cccc2c1-c1sc(C(=O)NCCCN3CCc4ccccc4C3)cc1CO2, O=C1/C(=C/c2coc3ccc(O)cc3c2=O)SC(=S)N1c1ccccc1, CC[C@H](C)[C@H](NC(=O)[C@H](CCCNC(=N)N)NC(=O)[C@H](CCCNC(=N)N)NC(=O)[C@H](CC(C)C)NC(=O)[C@H](Cc1ccccc1)NC(=O)CNC(=O)CNC(=O)[C@@H](N)Cc1ccc(O)cc1)C(=O)N[C@@H](CCCNC(=N)N)C(=O)N1CCC[C@H]1C(=O)N[C@@H](CCCCN)C(=O)N[C@@H](CC(C)C)C(=O)N[C@@H](CCCCN)C(=O)N[C@@H](Cc1c[nH]c2ccccc12)C(=O)N[C@@H](CC(=O)O)C(=O)N[C@@H](CC(N)=O)C(=O)N[C@@H](CCC(N)=O)C(=O)O, COc1ccc(-c2ccc(C3C4C=CCCC4(C)C(=O)N3Cc3ccccc3)c(F)c2)cc1OC (stereo unspecified), Cc1ccc(-n2c(SCC(=O)N3c4ccccc4Sc4ccccc43)nnc2-c2ccncc2)cc1
